Data published in PubChem BioAssay AID1159580 (chemical genetic matrix, 2015).
About 2,000 (36%) of roughly 5,500 compounds were called active. Another 18% or so got no clear call; they are omitted. Rule as the data show it: active = normalized growth mostly below about 0.91 (no sharp cut-off); inconclusive = no clear call, values can overlap the other calls; inactive = mostly above about 0.92. This is one part of the list.

Assay: chemical genetic growth profiling, strain panel (AID 1159580);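 also: tested at 20 µM; growth read once vehicle control cultures reached saturation at 30 °C; 1 = growth at the plate median or of vehicle wells; lower values mean less growth of the strain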
Details: growth OD

Measured: normalized growth

O=C(Oc1cc(OC(=O)c2ccccc2)c2c(c1)O[C@H](c1ccc(OC(=O)c3ccccc3)c(OC(=O)c3ccccc3)c1)[C@@H](OC(=O)c1ccccc1)C2)c1ccccc1
inactive: S. cerevisiae deletion strains, locus YAL021C, strain ccr4, active compounds read low 1.01 | S. cerevisiae deletion strains, locus YAL026C, strain drs2, active compounds read low 0.998 | S. cerevisiae deletion strains, locus YAL030W, strain snc1, active compounds read low 0.991 | S. cerevisiae deletion strains, locus YBL061C, strain skt5, active compounds read low 0.99 | S. cerevisiae deletion strains, locus YBR009C, strain hhf1, active compounds read low 0.982 | S. cerevisiae deletion strains, locus YBR021W, strain FUR4, active compounds read low 1.07 | S. cerevisiae deletion strains, locus YBR023C, strain chs3, active compounds read low 0.999 | S. cerevisiae deletion strains, locus YBR171W, strain sec66, active compounds read low 0.997 | S. cerevisiae deletion strains, locus YBR229C, strain ROT2, active compounds read low 1.04 | S. cerevisiae deletion strains, locus YBR231C, strain swc5, active compounds read low 0.99 | S. cerevisiae deletion strains, locus YBR279W, strain paf1, active compounds read low 1 | S. cerevisiae deletion strains, locus YCL011C, strain gbp2, active compounds read low 0.987 | S. cerevisiae deletion strains, locus YCL016C, strain dcc1, active compounds read low 0.994 | S. cerevisiae deletion strains, locus YCL029C, strain bik1, active compounds read low 1.05 | S. cerevisiae deletion strains, locus YCL061C, strain MRC1, active compounds read low 0.999 | S. cerevisiae deletion strains, locus YCL069W, strain vba3, active compounds read low 1 | S. cerevisiae deletion strains, locus YCR088W, strain abp1, active compounds read low 0.993 | S. cerevisiae deletion strains, locus YDL005C, strain med2, active compounds read low 0.991 | S. cerevisiae deletion strains, locus YDL035C, strain GPR1, active compounds read low 1.04 | S. cerevisiae deletion strains, locus YDL040C, strain nat1, active compounds read low 0.991 | S. cerevisiae deletion strains, locus YDL074C, strain BRE1, active compounds read low 1.14 | S. cerevisiae deletion strains, locus YDL101C, strain DUN1, active compounds read low 1.05 | S. cerevisiae deletion strains, locus YDL185W, strain tfp1, active compounds read low 1.06 | S. cerevisiae deletion strains, locus YDL192W, strain arf1, active compounds read low 1.07 | S. cerevisiae deletion strains, locus YDR001C, strain nth1, active compounds read low 0.994 | S. cerevisiae deletion strains, locus YDR069C, strain doa4, active compounds read low 0.986 | S. cerevisiae deletion strains, locus YDR101C, strain arx1, active compounds read low 1.03 | S. cerevisiae deletion strains, locus YDR137W, strain rgp1, active compounds read low 1.03 | S. cerevisiae deletion strains, locus YDR159W, strain sac3, active compounds read low 0.999 | S. cerevisiae deletion strains, locus YDR162C, strain NBP2, active compounds read low 1.03 | S. cerevisiae deletion strains, locus YDR195W, strain ref2 0.953 | S. cerevisiae deletion strains, locus YDR297W, strain sur2, active compounds read low 1 | S. cerevisiae deletion strains, locus YDR318W, strain mcm21, active compounds read low 1.04 | S. cerevisiae deletion strains, locus YDR334W, strain swr1, active compounds read low 0.992 | S. cerevisiae deletion strains, locus YDR335W, strain msn5, active compounds read low 0.999 | S. cerevisiae deletion strains, locus YDR388W, active compounds read low 1.04 | S. cerevisiae deletion strains, locus YDR392W, strain spt3, active compounds read low 0.927 | S. cerevisiae deletion strains, locus YDR502C, strain sam2, active compounds read low 1.06 | S. cerevisiae deletion strains, locus YEL003W, strain gim4, active compounds read low 0.994 | S. cerevisiae deletion strains, locus YEL037C, strain rad23, active compounds read low 0.991 | S. cerevisiae deletion strains, locus YEL061C, strain CIN8 (second series), active compounds read low 0.999 | S. cerevisiae deletion strains, locus YEL061C, strain CIN8, active compounds read low 1.02 | S. cerevisiae deletion strains, locus YER015W, strain faa2, active compounds read low 0.987 | S. cerevisiae deletion strains, locus YER016W, strain bim1, active compounds read low 0.991 | S. cerevisiae deletion strains, locus YER110C, active compounds read low 1.06 | S. cerevisiae deletion strains, locus YER111C, strain swi4, active compounds read low 0.999 | S. cerevisiae deletion strains, locus YER155C, strain BEM2 (second series), active compounds read low 0.993 | S. cerevisiae deletion strains, locus YER155C, strain BEM2, active compounds read low 1.04 | S. cerevisiae deletion strains, locus YER167W, strain BCK2, active compounds read low 1.03 | S. cerevisiae deletion strains, locus YFR010W, strain ubp6, active compounds read low 0.993 | S. cerevisiae deletion strains, locus YGL078C, strain dbp3, active compounds read low 1.04 | S. cerevisiae deletion strains, locus YGL086W, strain mad1, active compounds read low 1.04 | S. cerevisiae deletion strains, locus YGL167C, strain pmr1, active compounds read low 0.993 | S. cerevisiae deletion strains, locus YGL173C, strain kem1, active compounds read low 0.998 | S. cerevisiae deletion strains, locus YGL227W, strain vid30, active compounds read low 0.982 | S. cerevisiae deletion strains, locus YGL240W, strain doc1, active compounds read low 0.977 | S. cerevisiae deletion strains, locus YGL248W, strain PDE1, active compounds read low 1.08 | S. cerevisiae deletion strains, locus YGL253W, strain hxk2, active compounds read low 1 | S. cerevisiae deletion strains, locus YGR135W, strain pre9, active compounds read low 1.09 | S. cerevisiae deletion strains, locus YGR252W, strain gcn5, active compounds read low 1.17 | S. cerevisiae deletion strains, locus YHR013C, strain ard1, active compounds read low 0.958 | S. cerevisiae deletion strains, locus YHR027C, strain rpn1, active compounds read low 1 | S. cerevisiae deletion strains, locus YHR079C, strain IRE1 (second series), active compounds read low 1.05 | S. cerevisiae deletion strains, locus YHR094C, strain hxt1, active compounds read low 1.03 | S. cerevisiae deletion strains, locus YHR129C, strain ARP1, active compounds read low 1.05 | S. cerevisiae deletion strains, locus YHR142W, strain chs7, active compounds read low 1.03 | S. cerevisiae deletion strains, locus YHR200W, strain rpn10, active compounds read low 1.05 | S. cerevisiae deletion strains, locus YIL066C, strain RNR3, active compounds read low 1.05 | S. cerevisiae deletion strains, locus YIL073C, strain SPO22, active compounds read low 1.16 | S. cerevisiae deletion strains, locus YIL125W, strain kgd1, active compounds read low 1.02 | S. cerevisiae deletion strains, locus YIR030C, strain dcg1, active compounds read low 1.03 | S. cerevisiae deletion strains, locus YJL092W, strain hpr5, active compounds read low 0.993 | S. cerevisiae deletion strains, locus YJL095W, strain BCK1 (second series), active compounds read low 0.998 | S. cerevisiae deletion strains, locus YJL095W, strain BCK1, active compounds read low 1.12 | S. cerevisiae deletion strains, locus YJL115W, strain asf1, active compounds read low 0.984 | S. cerevisiae deletion strains, locus YJL129C, strain trk1, active compounds read low 0.999 | S. cerevisiae deletion strains, locus YJL134W, strain LCB3, active compounds read low 1.03 | S. cerevisiae deletion strains, locus YJL154C, strain vps35, active compounds read low 0.997 | S. cerevisiae deletion strains, locus YJL164C, strain tpk1, active compounds read low 0.974 | S. cerevisiae deletion strains, locus YJL166W, strain qcr8, active compounds read low 0.986 | S. cerevisiae deletion strains, locus YJL168C, strain set2, active compounds read low 1.06 | S. cerevisiae deletion strains, locus YJL187C, strain SWE1 (second series), active compounds read low 1.07 | S. cerevisiae deletion strains, locus YJL187C, strain SWE1, active compounds read low 1 | S. cerevisiae deletion strains, locus YJR075W, strain HOC1, active compounds read low 1.05 | S. cerevisiae deletion strains, locus YKL009W, strain mrt4, active compounds read low 1.05 | S. cerevisiae deletion strains, locus YKL068W, active compounds read low 1.02 | S. cerevisiae deletion strains, locus YKL085W, strain MDH1 (second series), active compounds read low 1.01 | S. cerevisiae deletion strains, locus YKL085W, strain MDH1, active compounds read low 1.01 | S. cerevisiae deletion strains, locus YKL160W, strain elf1, active compounds read low 1.01 | S. cerevisiae deletion strains, locus YKL190W, strain CNB1, active compounds read low 0.999 | S. cerevisiae deletion strains, locus YKR001C, strain vps1, active compounds read low 1.08 | S. cerevisiae deletion strains, locus YKR026C, strain gcn3, active compounds read low 0.968 | S. cerevisiae deletion strains, locus YKR091W, strain srl3, active compounds read low 0.996 | S. cerevisiae deletion strains, locus YLL001W, strain dnm1, active compounds read low 1.01 | S. cerevisiae deletion strains, locus YLL026W, active compounds read low 0.985 | S. cerevisiae deletion strains, locus YLL041C, strain sdh2, active compounds read low 1 | S. cerevisiae deletion strains, locus YLR027C, strain aat2, active compounds read low 0.995 | S. cerevisiae deletion strains, locus YLR039C, strain RIC1, active compounds read low 1.24 | S. cerevisiae deletion strains, locus YLR058C, strain SHM2, active compounds read low 1.04 | S. cerevisiae deletion strains, locus YLR102C, strain apc9, active compounds read low 1.03 | S. cerevisiae deletion strains, locus YLR221C, strain rsa3, active compounds read low 1 | S. cerevisiae deletion strains, locus YLR258W, strain gsy2, active compounds read low 0.993 | S. cerevisiae deletion strains, locus YLR262C, strain YPT6 (second series), active compounds read low 0.993 | S. cerevisiae deletion strains, locus YLR268W, strain sec22, active compounds read low 1.04 | S. cerevisiae deletion strains, locus YLR320W, strain mms22, active compounds read low 0.975 | S. cerevisiae deletion strains, locus YLR330W, strain CHS5, active compounds read low 1.04 | S. cerevisiae deletion strains, locus YLR342W, strain FKS1 (second series), active compounds read low 1.06 | S. cerevisiae deletion strains, locus YLR342W, strain FKS1, active compounds read low 0.989 | S. cerevisiae deletion strains, locus YLR357W, strain rsc2, active compounds read low 0.979 | S. cerevisiae deletion strains, locus YLR370C, strain arc18, active compounds read low 0.999 | S. cerevisiae deletion strains, locus YLR371W, strain rom2, active compounds read low 1.08 | S. cerevisiae deletion strains, locus YLR384C, strain iki3, active compounds read low 1.01 | S. cerevisiae deletion strains, locus YLR418C, strain cdc73, active compounds read low 1.15 | S. cerevisiae deletion strains, locus YML016C, strain PPZ1, active compounds read low 1.02 | S. cerevisiae deletion strains, locus YML032C, strain rad52, active compounds read low 1.04 | S. cerevisiae deletion strains, locus YML120C, strain ndi1, active compounds read low 1.01 | S. cerevisiae deletion strains, locus YML124C, strain tub3, active compounds read low 1.03 | S. cerevisiae deletion strains, locus YMR058W, strain fet3, active compounds read low 0.999 | S. cerevisiae deletion strains, locus YMR078C, strain ctf18, active compounds read low 1.04 | S. cerevisiae deletion strains, locus YMR125W, strain sto1, active compounds read low 0.978 | S. cerevisiae deletion strains, locus YMR129W, active compounds read low 0.997 | S. cerevisiae deletion strains, locus YMR205C, strain PFK2, active compounds read low 0.973 | S. cerevisiae deletion strains, locus YMR223W, strain ubp8, active compounds read low 1.06 | S. cerevisiae deletion strains, locus YMR231W, strain pep5, active compounds read low 0.998 | S. cerevisiae deletion strains, locus YMR307W, strain GAS1, active compounds read low 1.16 | S. cerevisiae deletion strains, locus YNL067W, strain RPL9B, active compounds read low 0.984 | S. cerevisiae deletion strains, locus YNL071W, strain lat1, active compounds read low 1.01 | S. cerevisiae deletion strains, locus YNL128W, strain TEP1, active compounds read low 0.999 | S. cerevisiae deletion strains, locus YNL209W, strain ssb2, active compounds read low 1 | S. cerevisiae deletion strains, locus YNL233W, strain BNI4, active compounds read low 1.07 | S. cerevisiae deletion strains, locus YNL248C, strain rpa49, active compounds read low 1.01 | S. cerevisiae deletion strains, locus YNL250W, strain rad50, active compounds read low 1.05 | S. cerevisiae deletion strains, locus YNL271C, strain bni1, active compounds read low 1.03 | S. cerevisiae deletion strains, locus YNL298W, strain CLA4, active compounds read low 1.04 | S. cerevisiae deletion strains, locus YNL307C, strain MCK1, active compounds read low 1.06 | S. cerevisiae deletion strains, locus YNL322C, strain KRE1 (second series), active compounds read low 0.985 | S. cerevisiae deletion strains, locus YNR049C, strain mso1, active compounds read low 0.991 | S. cerevisiae deletion strains, locus YNR052C, strain pop2, active compounds read low 1.06 | S. cerevisiae deletion strains, locus YOL006C, strain TOP1, active compounds read low 1.32 | S. cerevisiae deletion strains, locus YOL012C, strain htz1 1.34 | S. cerevisiae deletion strains, locus YOL147C, strain pex11, active compounds read low 1.03 | S. cerevisiae deletion strains, locus YOR001W, strain rrp6, active compounds read low 0.994 | S. cerevisiae deletion strains, locus YOR061W, strain CKA2, active compounds read low 1.04 | S. cerevisiae deletion strains, locus YOR069W, strain VPS5, active compounds read low 1.03 | S. cerevisiae deletion strains, locus YOR070C, strain gyp1, active compounds read low 0.996 | S. cerevisiae deletion strains, locus YOR080W, strain dia2, active compounds read low 0.989 | S. cerevisiae deletion strains, locus YOR083W, strain WHI5, active compounds read low 1.02 | S. cerevisiae deletion strains, locus YOR106W, strain vam3, active compounds read low 1 | S. cerevisiae deletion strains, locus YOR136W, strain idh2, active compounds read low 1.04 | S. cerevisiae deletion strains, locus YOR144C, strain elg1, active compounds read low 1.04 | S. cerevisiae deletion strains, locus YOR184W, strain ser1, active compounds read low 1.05 | S. cerevisiae deletion strains, locus YOR265W, strain rbl2, active compounds read low 0.993 | S. cerevisiae deletion strains, locus YOR270C, strain vph1, active compounds read low 1.01 | S. cerevisiae deletion strains, locus YOR290C, strain snf2, active compounds read low 0.954 | S. cerevisiae deletion strains, locus YOR316C, strain cot1, active compounds read low 1.05 | S. cerevisiae deletion strains, locus YPL051W, strain arl3, active compounds read low 1 | S. cerevisiae deletion strains, locus YPL055C, strain LGE1, active compounds read low 1.07 | S. cerevisiae deletion strains, locus YPL078C, strain atp4, active compounds read low 1.01 | S. cerevisiae deletion strains, locus YPL106C, strain sse1, active compounds read low 0.975 | S. cerevisiae deletion strains, locus YPL240C, strain hsp82, active compounds read low 0.99 | S. cerevisiae deletion strains, locus YPR119W, strain clb2, active compounds read low 1.04 | S. cerevisiae deletion strains, locus YPR141C, strain kar3, active compounds read low 1.04 | S. cerevisiae deletion strains, locus YPR163C, strain tif3, active compounds read low 1.05 | S. cerevisiae deletion strains, locus YPR167C, strain met16, active compounds read low 1.07 | S. cerevisiae deletion strains, strain wtn01, active compounds read low 1.04 | S. cerevisiae strains, strain wild type, active compounds read low 1.04
